Data published in PubChem BioAssay (NCATS).
“And” between values parts separate entries of the source, which are not always exact repeats. Equal entries are not always repeated. Records with an inconclusive call do not appear. Unmarked numbers belong to inactive results. The source made the active and inactive calls. The call rests on the fitted dose curve; in most records, active means well fitted cell-killing curve with a large enough effect; inconclusive means small, poorly fitted or top-dose-only effect; inactive means flat fitted curve, though single readings scatter.

Key:
[1] = Cellular viability qHTS for adrenocortical cancer (ACC) cell line SW-13 (AID 1963989); settings: SW-13 ACC cells viability, CellTiter-Glo, 48 h; activity (max response): stronger effect = lower value; further: nearly all actives have a fitted effect of over 65% in size;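 on activity (max response): cells grown in serum-free medium with ITS supplement; on the % scale 0 is the no-effect control and ±100 the full control effect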
Summary of the method: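 SW-13 cells in ITS-supplemented serum-free DMEM were plated overnight, then exposed for 48 h at 37C to compound titrations (up to 46 uM final). Viability was read by CellTiter-Glo luminescence; four-parameter logistic fits gave IC50 and efficacy.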

[2] = Cellular viability qHTS for adrenocortical cancer (ACC) cell line NCI-H295R (AID 1963990); further: nearly all actives have a fitted effect of over 60% in size;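 on activity change, negative = viability loss: 0% = DMSO only wells and -100% = full killing with cytotoxic reference compound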
Summary of the method: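 Luminescent ATP read-out (CellTiter-Glo, 20 min RT) after 48 h drug exposure of NCI-H295R cells; a titration up to 46 uM final. Data normalized to doxorubicin (100% inhibition) and DMSO (0%); 4-parameter fit gives IC50, max response.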
Potency means the concentration at half of the fitted maximal effect.

SMILES	Potency [1]	Potency [2]	activity (max response) [1]	activity change, negative = viability loss [2]
C/C(=C\C(=O)Nc1ccccc1C(=O)O)c1ccc2ccccc2c1	12.6 µM (active)	28.2 µM (active)	–	–
CC(C)(c1ccc(OCC(O)CO)cc1)c1ccc(OCC(O)CCl)cc1 (configuration not stated)	–	inactive	-21.2%	–
C[C@]1(C(=O)N(CCCC(=O)O)Cc2cccc(Cl)c2)CCN1C(=O)c1csc2ccccc12	–	inactive	-17.4%	–
C[C@]12CC[C@@H]3c4ccc(O)cc4CC[C@H]3[C@@H]1CCC2=O	–	inactive	-14.1%	–
COc1ccccc1N1CCN(CCCCNC(=O)c2ccc(-c3ccc(C(C)=O)cc3)cc2)CC1	–	inactive	-20.9%	–
CCCC(=O)OC[C@@H](OC(=O)CCC)[C@@H](OC(=O)CCC)[C@H](Cn1c2nc(=O)[nH]c(=O)c-2nc2cc(C)c(C)cc21)OC(=O)CCC	–	inactive	-8.77%	–
O=c1c(-c2ccc(O)cc2)coc2cc(O[C@@H]3O[C@H](CO)[C@@H](O)[C@H](O)[C@H]3O)ccc12	–	inactive	-7.43%	–
C[C@]12CC[C@H](O)CC1=CC[C@@H]1[C@@H]2CC[C@]2(C)C(c3cccnc3)=CC[C@@H]12	–	inactive	2.71%	–
C[C@H]1C[C@@H]2[C@H]([C@@H](O)C[C@@]3(C)[C@H]2CC[C@]3(O)C(=O)CO)[C@@]2(C)C=CC(=O)C=C12	–	inactive	8.4% and 9.49%	–
CC1=C2[N-][C@H]([C@H](CC(N)=O)[C@@]2(C)CCC(=O)NC[C@@H](C)OP(=O)([O-])O[C@H]2[C@@H](O)[C@@H](n3cnc4cc(C)c(C)cc43)O[C@@H]2CO)[C@]2(C)N=C(C(C)=C3N=C(C=C4N=C1[C@@H](CCC(N)=O)C4(C)C)[C@@H](CCC(N)=O)[C@]3(C)CC(N)=O)[C@@H](CCC(N)=O)[C@]2(C)CC(N)=O.O.[Co+2]	–	inactive	-17.2%	–
CCN(CC)CCNC(=O)COc1ccc(OC)cc1	–	inactive	-8.99%	–
CC(C)(Oc1ccc(Cl)cc1)C(=O)OCCCOC(=O)C(C)(C)Oc1ccc(Cl)cc1	–	inactive	0.371%	–
CO/N=C1\CN(c2nc3c(cc2F)c(=O)c(C(=O)O)cn3C2CC2)CC1CN (configuration not stated)	–	inactive	-3.25%	–
CCS(=O)(=O)c1ccc2oc(-c3ccc4ccccc4c3)nc2c1	–	inactive	1.49%	–
CC(=O)N1CCN(c2ccc(NC(=O)Cc3cnc(-c4ccnc(F)c4)c(C)c3)nc2)CC1	–	inactive	4.66%	–
C/C(=C(\CCO)SS/C(CCO)=C(\C)N(C=O)Cc1cnc(C)nc1N)N(C=O)Cc1cnc(C)nc1N	–	inactive	7.36%	–
CO[C@@]1(NC(=O)CSCC#N)C(=O)N2C(C(=O)O)=C(CSc3nnnn3C)CS[C@@H]21	–	inactive	9.84%	–
CC[N+](C)(CC)CCOC(=O)C(O)(c1ccccc1)C1CCCCC1 (configuration not stated)	–	inactive	7.72%	–
CCn1nc(C(=O)O)c(=O)c2cc3c(cc21)OCO3	–	inactive	1.15%	–

SMILES	Potency [1]	Potency [2]	activity (max response) [1]	activity change, negative = viability loss [2]
c1ccc2c(c1)CCCC2C1=NCCN1 (configuration not stated)	–	inactive	5.7%	–
CC(C)(Cc1c[nH]c2ccccc12)NCC(O)COc1ccccc1C#N (configuration not stated)	–	inactive	-3.72%	–
NC(N)=NCCN1CCCCCCC1	–	–	5.33%	7.14% [at 0.587 µM]
CN1C(=O)[C@@H](NC(=O)c2n[nH]c(Cc3ccccc3)n2)COc2ccccc21	–	inactive	8.85%	–
CN/C(=C\[N+](=O)[O-])NCCSCc1ccc(CN(C)C)o1	–	inactive	0.385%	–
CCC(C)CNCC(=O)N1CCc2sccc2C1c1cccc(C)n1 (configuration not stated)	–	inactive	11.1%	–
C[C@H](CS)C(=O)N1CCC[C@H]1C(=O)O	–	inactive	-1.14%	–
COc1cc(O)c(C(=O)c2ccccc2)cc1S(=O)(=O)O	–	inactive	9.22%	–
CCOc1ccc(-n2c([C@@H](C)N(Cc3cccnc3)C(=O)Cc3ccc(F)c(C(F)(F)F)c3)nc3ncccc3c2=O)cc1	–	inactive	-7.78%	–
CCOc1ccccc1OCCN[C@H](C)Cc1ccc(OC)c(S(N)(=O)=O)c1	–	inactive	2.5%	–
O=C(CS)Nc1ccccc1	–	inactive	-14.1%	–
Cc1cc(Nc2cc(N3CCN(C)CC3)nc(/C=C/c3ccccc3)n2)n[nH]1	25.1 µM (active)	10 µM (active)	–	–
O=C1[C@@H]2[C@H]3CC[C@H](C3)[C@@H]2C(=O)N1CCCCN1CCN(c2ncccn2)CC1	–	inactive	6.58%	–
CC(=O)[C@@]1(O)CC[C@H]2[C@@H]3CCC4=CC(=O)CC[C@]4(C)[C@H]3CC[C@@]21C	–	inactive	-6.65%	–
CO[C@H]1O[C@@H]2O[C@@]3(C)CC[C@H]4[C@H](C)CC[C@@H]([C@H]1C)[C@@]24OO3	–	inactive	0.283%	–
COc1c(C)cc(NC(=O)c2nn(Cc3ccc(F)cc3)c3c2CN(C(=O)c2ccc[nH]2)C[C@]3(C)C(N)=O)cc1C	–	inactive	-5.75%	–
CCCCNc1ccc(C(=O)OCCN(CC)CC)cc1	–	inactive	-7.77%	–
O=C(O)CCNc1cc(N2CCc3ccccc3CC2)nc(-c2cccnc2)n1	–	inactive	-9.23%	–
N#C/C(=C1\SCC(c2ccccc2Cl)S1)n1ccnc1 (configuration not stated)	–	inactive	-13.5%	–

SMILES	Potency [1]	Potency [2]	activity (max response) [1]	activity change, negative = viability loss [2]
C=C[C@@]1(C)CC(=O)[C@]2(O)[C@@]3(C)[C@@H](O)CCC(C)(C)[C@@H]3[C@H](O)[C@H](OC(C)=O)[C@@]2(C)O1	–	inactive	4.29%	–
COc1cc(=C2C=c3ccccc3=N2)[nH]/c1=C/c1[nH]c(C)cc1C	28.2 µM (active)	7.94 µM (active)	–	–
c1ccc(-c2nc[nH]c2-c2ccccc2)cc1	–	inactive	-22.8%	–
O=C(O)Cc1ccc(CCNS(=O)(=O)c2ccc(Cl)cc2)cc1	–	inactive	-0.672%	–
CCN(CC)CCNC(=O)c1c(C)[nH]c(/C=C2\C(=O)Nc3ccc(F)cc32)c1C	18.4 µM (active)	13 µM (active) and 15.8 µM (active)	–	–
CC1CCC(n2c3cnccc3c3cnc(Nc4ccc5c(n4)CCN(C(=O)CO)C5)nc32)CC1 (configuration not stated)	–	–	-7.81%	3.35% [at 9.17 µM]
CCN1CCN(Cc2ccc(NC(=O)c3ccc(C)c(NC(=O)c4cncc(-c5cccs5)c4)c3)cc2C(F)(F)F)CC1	2 µM (active)	2.51 µM (active)	–	–
Cn1c(=O)c(Oc2ccc(F)cc2F)cc2cnc(NC3CCOCC3)nc21	–	inactive	-3.03%	–
C[C@H]1CC2[C@@H]3CCC4=CC(=O)C=C[C@]4(C)[C@@]3(F)[C@@H](O)C[C@]2(C)[C@@]1(O)C(=O)CO (some centres not stated)	–	inactive	-7.86%	–
Oc1c(Cl)cc(Cl)cc1Sc1cc(Cl)cc(Cl)c1O	20.6 µM (active)	20.6 µM (active)	–	–
CC(=O)Oc1ccc(C(c2ccc(OC(C)=O)cc2)c2ccccn2)cc1	–	inactive	-17.9%	–
CC[C@H]1OC(=O)[C@H](C)C(=O)[C@H](C)[C@@H](O[C@H]2O[C@H](C)C[C@H](N(C)C)[C@H]2O)[C@](C)(OC)C[C@@H](C)C(=O)[C@H](C)[C@H]2N(CCCCn3cnc(-c4cccnc4)c3)C(=O)O[C@]12C	–	inactive	-18.8%	–
CO[C@]12C[C@@H](COC(=O)c3cncc(Br)c3)CN(C)[C@@H]1Cc1cn(C)c3cccc2c13	–	inactive	3.85%	–
O=C(Nc1ccccc1)Nc1ccc(-c2ccc(C(=O)[C@@H]3CCC[C@H]3C(=O)O)cc2)cc1	–	inactive	-19.9%	–
COC(=O)N(C)c1c(N)nc(-c2nn(Cc3ccccc3F)c3ncccc23)nc1N	–	inactive	-4.16%	–
Cc1ccc(O)c2ncccc12	–	20.6 µM (active)	11.9%	–
CC(=O)[C@@]1(O)CC[C@H]2[C@@H]3C[C@H](C)C4=CC(=O)CC[C@]4(C)[C@H]3CC[C@@]21C	–	inactive	-1.82%	–
C1CCN2C[C@@H]3C[C@@H](CN4CCCC[C@@H]34)[C@H]2C1	–	inactive	-0.968%	–
